Bioassay records: PubChem BioAssay, National Center for Advancing Translational Sciences (NCATS)
A549 tox: Nrf2 qHTS screen for inhibitors: counterscreen for cytotoxicity; A549 ARE-Fluc cells, CellTiter-Fluor viability, 18-24 h; Potency, µM (series often up to 46 µM), most hits filed as inhibitors; actives 0.16% (n = 390,000); AID 504648, 2011
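A549 ARE-Fluc cells in 5% FBS OPTI-MEM, 5000 cells/well, rested 2 h then exposed to compounds in concentration-response for 18-24 h at 37 °C. Viability by CellTiter-Fluor fluorescence (Ex 405/Em 525) after 30 min; luciferase luminescence (BugLite, 15 min, RT) read afterwards.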
TCR activator: Activators of T cell receptors: qHTS campaign. primary human leukocytes, anti-CD3, IL-2 HTRF, 48 h. Potency, µM (titrated, usually from 9.22 µM), actives largely listed as activators. 330,000 tested, under 10 active
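48 hr co-incubation of compounds, a-CD3 beads and primary human leukocytes; IL-2 quantified homogeneously by HTRF with anti-IL-2 K and d2 conjugates.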
AT treatment: qHTS Assay for Identifying a Potential Treatment of Ataxia-Telangiectasia | actives 0.19% (n = 320,000) | Potency, µM (top dose mostly 57.5 µM), hits mostly activators | F2112 A-T fibroblasts, KAP-1 phosphorylation AlphaLISA; neocarzinostatin DNA damage 30 min before lysis; also: nearly all actives have a fitted effect of over 45% in size
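ATM-like activity read as KAP-1 phosphorylation via AlphaLISA donor/acceptor antibody pairs after lysis and 6 hr at 25C. Cells were ATM-null patient fibroblasts (F2112, hTERT), dosed 60 min, then exposed to the DSB inducer NCS for 30 min.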
CCT modulator: High-Throughput Screening for Modulators of Cytosolic Chaperonin Activity | purified chaperonin ATPase assay, HTRF ADP detection, 30 min | activity change, % (no concentration beside the values), hits read low | actives 0.3% (n = 360,000); in the data active = activity change below about -30%
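TRiC (40 or 20 nM final, by batch activity) in 30 mM Tris pH 7.4, 100 mM KCl, 5 mM MgCl2, 1 mM DTT was treated with compound at 76 uM single dose, then 10 uM ATP, 30 min at 37 °C. ADP was read by HTRF Transcreener.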
Nrf2 activator: qHTS of Nrf2 Activators | actives 0.31% (n = 410,000) | Potency, µM (titrated, usually from 46.1 µM), most hits filed as activators | AREc32 ARE-luciferase reporter (MCF7-derived line), luminescence, 24 h; also: nearly all actives have a fitted effect of over 65% in size
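ARE activation measured as luciferase luminescence (Steady-Glo, 30 min RT) in AREc32_Fluc cells after 24 hr compound exposure at 37 deg C, 5% CO2; cells seeded overnight at 1000/well in OPTI-MEM, 5% FBS.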
Nrf2 inh: Nrf2 qHTS screen for inhibitors | AID 504444, 2011 | A549 ARE-Fluc reporter, luciferase luminescence, 18-24 h | Potency, µM (highest dose often 46 µM), most hits filed as inhibitors | actives 2.1% (n = 360,000); also: nearly all actives have a fitted effect of over 60% in size
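Concentration-response testing used A549 ARE_Fluc cells at 5000 cells/well. Following an 18-24 h compound incubation, viability was read by fluorescence (Ex 405/Em 525) and luciferase output by luminescence.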
Of the large screens only hits and unclear results are named; the others gave an inactive call. The list is not random: actives were taken first. Their share in the collection is about 2.6%. Unless noted, calls follow the shape of the dose curve; as a rule, active = well fitted curve in the direction sought with a large enough effect; inconclusive = small, poorly fitted or top-dose-only effect, or another doubt; inactive = no such curve, though single readings can be large; an effect the other way counts as inactive or inconclusive.

COc1ccc2c(c1OC)C(=O)N(c1ccc(F)cc1)C2	CCT modulator -40, Nrf2 inh inconclusive
O=C(NCc1ccccc1Cl)c1cc2c(s1)-c1ccccc1SC2	none (no result: TCR activator, AT treatment, CCT modulator)
CCCCCC(=O)Nc1cccc(C2=NOC3(C2)C[C@@H](C(N)=O)N(C(=O)CC(c2ccccc2)c2ccccc2)C3)c1 (stereo not given in full)	A549 tox inconclusive, Nrf2 inh 21µM
CN(C)CCCNc1c2ccccc2nc2ccccc12	A549 tox 8.2µM, Nrf2 inh 8.2µM
CC(C)CNC(=O)COC(=O)C1c2ccccc2Oc2ccccc21	none
COc1cccc(NC(=O)C2CCCN(c3ncnc4onc(C)c34)C2)c1 (stereo not given)	Nrf2 inh inconclusive (no result: TCR activator, AT treatment, CCT modulator)
CCNC(=O)COC(=O)c1cc(=O)[nH]c2ccccc12	CCT modulator -34.7
COc1ccc(C2Nc3ccccc3C(=O)N2CCCN(C)C)cc1COc1ccc(NC(C)=O)cc1 (stereo not given)	none (no result: TCR activator, AT treatment, CCT modulator, Nrf2 activator)
Cn1nc(C(F)(F)F)c(C#N)c1N1CCN(c2ccccc2)CC1	Nrf2 inh inconclusive
CN(C)S(=O)(=O)c1ccc2c(c1)nc(CCC(=O)NCC1CCCCC1)n2C	none
CCSc1nnc(SCC(=O)c2c(N)n(C)c(=O)n(C)c2=O)s1	Nrf2 inh 21µM
CS(=O)(=O)NCCc1csc2nc(-c3ccccc3)nn12	none (no result: TCR activator, AT treatment, CCT modulator, Nrf2 inh)
CCOC(=O)C(=Cc1ccc(Br)cc1)C(=O)OCC	A549 tox inconclusive, Nrf2 activator inconclusive, Nrf2 inh 18.4µM
COc1ccc(OC)c(Nc2ncnc3sccc23)c1	none
O=C(Nc1cccc(-c2nc3ncccc3o2)c1)c1ccc(-c2cccc(Cl)c2Cl)o1	Nrf2 inh 5.8µM (no result: TCR activator, AT treatment, CCT modulator)
COc1ccc(CCn2c3c(c(=O)[nH]c2=S)CN(Cc2ccccc2)CN3)cc1OC	Nrf2 inh inconclusive (no result: TCR activator, AT treatment, CCT modulator, Nrf2 activator)
CC(C)C(=O)N1CCN(c2nc(-c3ccccc3)c3c(c2C#N)CCCC3)CC1	A549 tox inconclusive, Nrf2 inh 12µM
COC(=O)c1cn(CC(=O)N2C(C)CCCC2C)c2ccccc12 (stereo not given)	none
COc1ccccc1-c1noc(CSc2nnc(Cc3ccccc3)n2-c2ccc(C)c(C)c2)n1	A549 tox inconclusive, Nrf2 inh 23µM (no result: TCR activator, AT treatment, CCT modulator)
COc1cccc(NC(=O)c2ccc(CNS(=O)(=O)c3ccc4c(c3)C(C)(C)C(=O)N4C)cc2)c1	Nrf2 inh 16µM (no result: TCR activator, AT treatment, CCT modulator)
C[C@@H](C(=O)Nc1ccc2ccccc2c1)[C@H]1C[C@]1(C)[C@H](N)c1ccccc1	none (no result: TCR activator, AT treatment, CCT modulator, Nrf2 activator)
COc1ccc(CNC(=O)CCc2c(C)c3cc4c(C)c(C)oc4cc3oc2=O)cc1	none (no result: TCR activator, AT treatment, CCT modulator)
COc1ccc(-c2nc3c(=O)n(C)c(=O)nc-3n(C)n2)cc1	A549 tox 1.6µM, Nrf2 inh 1.5µM (no result: TCR activator, AT treatment, CCT modulator, Nrf2 activator)
COc1ccc(-c2cc(C(=O)Nc3ccccc3N3CCOCC3)c3ccccc3n2)cc1OC	Nrf2 inh 14.6µM
CCOC(=O)C(=Cc1ccc(-c2ccsc2C(=O)OC)o1)C(=O)OCC	Nrf2 activator inconclusive
O=C(CCc1nc(-c2ccc(Cl)cc2)no1)NC1CCCCC1	Nrf2 inh inconclusive
CC(=O)c1cccc(Nc2nc(-c3sc(C)nc3C)cs2)c1	Nrf2 inh 23µM (no result: TCR activator)
NS(=O)(=O)c1ccc(N2N=C(c3ccccc3)CC2c2cccc(F)c2)cc1 (stereo not given)	AT treatment 40µM
CC/C=C/C(=O)N1CC2(CC(c3cccc(NC(=O)CC(c4ccccc4)c4ccccc4)c3)=NO2)C[C@@H]1C(N)=O (stereo not given in full)	CCT modulator -33
CC(=O)N1CCc2cc(S(=O)(=O)N3CCN(S(=O)(=O)c4c(F)cccc4F)CC3)ccc21	none (no result: TCR activator, AT treatment, CCT modulator, Nrf2 activator)
CCOC(=O)c1cc(-c2cccs2)nc2c1c(C)nn2-c1ccccn1	Nrf2 inh 23µM
O=C(NC1CCCC1)C(c1ccncc1)N(C(=O)c1ccco1)c1ccc(F)c(Cl)c1 (stereo not given)	CCT modulator -36
O=C(NC1CCCCCC1)c1ccc([N+](=O)[O-])s1	Nrf2 inh 2.1µM
Cc1ccc(Cl)cc1NS(=O)(=O)c1ccc(-n2cccn2)cc1	A549 tox inconclusive
Cc1ccc(-n2c(C)cc(C(=O)COc3cccnc3[N+](=O)[O-])c2C)cc1	Nrf2 inh 3.3µM
CCN(CC)S(=O)(=O)c1ccc(/C=C/C(=O)Nc2ccc(N3CCOCC3)cc2)cc1	Nrf2 inh 16µM
COCCNC(=O)C1CCCN(C(=O)c2ccc(OC)c(F)c2)CC1 (stereo not given)	none (no result: A549 tox, TCR activator, AT treatment, Nrf2 inh)
CCCn1c(-c2cccs2)nc2nc3ccccc3nc21	Nrf2 activator 4.5µM
CC(=O)[C@H]1CC[C@H]2[C@@H]3CCC4=CC(=O)CC[C@]4(C)[C@H]3CC[C@]12C	none
Cc1ncc(C[n+]2csc(C)c2C)c(N)n1	none
C/C(=N\NC(=O)C(C)Oc1ccc([N+](=O)[O-])cc1)c1ccccn1 (stereo not given)	A549 tox inconclusive, Nrf2 inh 6.51µM
CC(C)Cc1nc(N2CCN(C(=O)c3ccco3)CC2)c(C#N)c2c1CCCC2	A549 tox inconclusive, Nrf2 inh inconclusive
CC1CCC(C(=O)NC(C(=O)OCC(=O)c2ccccc2)C(C)C)CC1 (stereo not given)	Nrf2 inh 16µM (no result: TCR activator, AT treatment, CCT modulator)
COc1ccccc1CN(C)C(=O)c1cccc(S(=O)(=O)N2CCCC2)c1	none
